This passage reports growth results from PubChem BioAssay (NCI).

This is part of a sample that, as a whole, favours compounds with a hit. Of some 83,000 tested, about 20% had one in any assay.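 Negative percent growth values reflect cell death: -40 means 40% of the cells present at the start died, and -100 means all died.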 Unmarked numbers belong to inactive results. Active and inactive are the calls of the source. Rule for the calls: active = growth percent below 10; inactive = the rest.

Among the test systems are HCT-15 colon; HT29 colon; SNB-75 CNS; SNB-19 CNS; U251 CNS; PC-3 prostate; SK-MEL-5 melanoma; UACC-62 melanoma; LOX IMVI melanoma; SK-MEL-28 melanoma; SK-MEL-2 melanoma; EKVX NSCLC; SN12C renal; UO-31 renal; TK-10 renal; ACHN renal; CAKI-1 renal; A498 renal; CCRF-CEM leukemia; MOLT-4 leukemia.
Experiment in all cases: NCI-60 one-dose screen, 48 h (100 = growth as untreated, 0 = no growth, -100 = all killed)
Holding throughout (settings): 10 µM unless noted

On to `CC(=O)NCCCS(=O)(=O)O`, for which the growth was 103% in the assay with HCT-15 colon; 98.4% with HT29 colon; 98.7% in the assay on SNB-75 CNS; 103% in the assay on SNB-19 CNS; 102% with U251 CNS; 83.9% in the assay with PC-3 prostate. The growth in the assay with SK-MEL-5 melanoma was 120%; with UACC-62 melanoma, 101%; in the assay on LOX IMVI melanoma, 94.4%; in the assay with SK-MEL-28 melanoma, 107%; in the assay on SK-MEL-2 melanoma, 101%; in the assay on EKVX NSCLC, 98.6%. Moreover, the growth in the assay on SN12C renal is 88.3%; with UO-31 renal, 83.9%; in the assay on TK-10 renal, 102%; in the assay with ACHN renal it was 98.2%; with CAKI-1 renal, 88.5%; in the assay on A498 renal it was 93.4%. Further, the growth with CCRF-CEM leukemia was 106%; in the assay with MOLT-4 leukemia, 104%.

For `Cn1c(COC(=O)NCCc2ccccn2)nc2c(N3CCOCC3)nc(Cl)nc21`, the growth with HCT-15 colon was -42.2% (active); with HT29 colon it was 0.156% (active); in the assay with SNB-75 CNS it was 14.5%; with SNB-19 CNS it was 60.6%; in the assay on U251 CNS, 9.11% (active); in the assay with PC-3 prostate it was 18.4%. The growth in the assay on SK-MEL-5 melanoma is 3.6% (active); with UACC-62 melanoma, 11.1%; in the assay with LOX IMVI melanoma it was -83.7% (active); in the assay with SK-MEL-28 melanoma, -90.8% (active); in the assay with SK-MEL-2 melanoma, 26.7%; in the assay with EKVX NSCLC, 14.9%. For the same compound, the growth is -41.5% (active) in the assay with SN12C renal; -99.3% (active) with UO-31 renal; -72.2% (active) with TK-10 renal; -100% (active) in the assay on ACHN renal; -78.9% (active) with CAKI-1 renal; 51.9% in the assay with A498 renal. The growth is -9.98% (active) with CCRF-CEM leukemia and 0.583% (active) in the assay on MOLT-4 leukemia.

As for `Clc1ccc(C2CC(c3cccc(Nc4ccncc4)c3)=NN2c2cc(Cl)cc(Cl)c2)cc1` (stereo not given), the growth in the assay with HCT-15 colon is -25.2% (active); in the assay on HT29 colon it was 5.22% (active); in the assay with SNB-75 CNS it was 82.8%; in the assay with SNB-19 CNS, 89.2%; with U251 CNS, 0.417% (active); in the assay with PC-3 prostate, 48.9%. The growth in the assay with SK-MEL-5 melanoma is 88.9%; in the assay with UACC-62 melanoma it was 101%; in the assay on LOX IMVI melanoma, -44.6% (active); in the assay on SK-MEL-28 melanoma it was 74.2%; in the assay on SK-MEL-2 melanoma, 107%; in the assay on EKVX NSCLC it was 74.3%. The growth with SN12C renal is 76.3%; with UO-31 renal, 71.2%; with TK-10 renal it was 94.8%; in the assay with ACHN renal it was 77.2%; in the assay with CAKI-1 renal, 55.3%; in the assay on A498 renal, 85.6%. Moreover, the growth with CCRF-CEM leukemia was 11.3%; with MOLT-4 leukemia, 7.7% (active).

Consider `COc1nc(N)nc(-n2c(-c3ccc(C)cc3)nc3ccccc32)c1NCc1ccc(C)cc1`, for which the growth in the assay with HCT-15 colon was 94.8%; in the assay on HT29 colon, 94.7%; with SNB-75 CNS it was 75.5%; in the assay with SNB-19 CNS it was 86.5%; in the assay on U251 CNS it was 83%; in the assay with PC-3 prostate it was 65.7%. The growth is 96.8% with SK-MEL-5 melanoma; 64.4% with UACC-62 melanoma; 87.8% in the assay with LOX IMVI melanoma; 107% in the assay with SK-MEL-28 melanoma; 99.9% in the assay with SK-MEL-2 melanoma; 94.9% in the assay on EKVX NSCLC. Also, the growth was 90% with SN12C renal; 59.9% in the assay with UO-31 renal; 98.4% with TK-10 renal; 93.7% with ACHN renal; 40.7% with CAKI-1 renal; 80.7% in the assay with A498 renal. Besides, the growth in the assay on CCRF-CEM leukemia is 94.5%; in the assay on MOLT-4 leukemia, 83.3%.

Take `CCN(CC)CCCCCCNc1cc(OC)cc2cccnc12`: the growth in the assay on HCT-15 colon is -4.8% (active); with HT29 colon, -44.8% (active); in the assay on SNB-75 CNS, 75.5%; in the assay on SNB-19 CNS it was 95.6%; in the assay with U251 CNS, 5.33% (active); in the assay with PC-3 prostate it was 82.8%. Moreover, the growth was 68.5% in the assay on SK-MEL-5 melanoma; 102% in the assay with UACC-62 melanoma; -60.4% (active) with LOX IMVI melanoma; -11.8% (active) in the assay on SK-MEL-28 melanoma; 114% with SK-MEL-2 melanoma; 90.1% in the assay with EKVX NSCLC. Further, the growth in the assay on SN12C renal is 89.4%; in the assay on UO-31 renal, 62.6%; with TK-10 renal, 130%; in the assay with ACHN renal, 99.6%; with CAKI-1 renal, 90.4%; with A498 renal, 63.5%. In addition, the growth in the assay with CCRF-CEM leukemia is -35.6% (active); in the assay with MOLT-4 leukemia, -57.3% (active).

As for `CCN(CC)CCCC(C)Nc1c2c(nc3ccc(OC)cc13)CCCC2` (stereo not given), the growth with HCT-15 colon is 100%; in the assay with HT29 colon, 79.4%; in the assay with SNB-75 CNS, 72.8%; in the assay on SNB-19 CNS, 100%; in the assay with U251 CNS, 105%; in the assay on PC-3 prostate it was 98.6%. Further, the growth was 105% in the assay with SK-MEL-5 melanoma; 103% in the assay on UACC-62 melanoma; 87.5% in the assay on LOX IMVI melanoma; 101% with SK-MEL-28 melanoma; 128% with SK-MEL-2 melanoma; 91.2% in the assay with EKVX NSCLC. Besides, the growth with SN12C renal is 84.4%; with UO-31 renal, 76.6%; in the assay with TK-10 renal it was 111%; with ACHN renal, 96.4%; in the assay on CAKI-1 renal, 93.7%; with A498 renal, 73.5%. The growth in the assay with CCRF-CEM leukemia was 95.5%; in the assay on MOLT-4 leukemia, 94.7%.

In the case of `COc1ccc(C2=NN(C(C)=O)C(c3cn(Cc4ccc(Cl)cc4)c4ccccc34)C2)cc1` (stereo not given), the growth with HCT-15 colon is 81.6%; in the assay on HT29 colon it was 90.1%; in the assay on SNB-75 CNS it was 79.2%; in the assay on SNB-19 CNS, 76%; with U251 CNS it was 84.5%; in the assay on PC-3 prostate, 59.9%. Moreover, the growth is 85.6% in the assay with SK-MEL-5 melanoma; 66.6% in the assay on UACC-62 melanoma; 89.3% with LOX IMVI melanoma; 94% in the assay on SK-MEL-28 melanoma; 91.1% with SK-MEL-2 melanoma; 58.4% in the assay on EKVX NSCLC. Further, the growth with SN12C renal was 72.2%; in the assay on UO-31 renal, 53.4%; in the assay on TK-10 renal, 82.9%; with ACHN renal, 74.5%; in the assay on CAKI-1 renal, 52.2%; in the assay on A498 renal, 72.9%. In addition, the growth in the assay with CCRF-CEM leukemia was 70.7%; with MOLT-4 leukemia it was 67.8%.
